This is an account of results in PubChem BioAssay (NCI).

Holding throughout (experiment): NCI-60 one-dose screen, 48 h (100 = growth as untreated, 0 = no growth, -100 = all killed)
Experiment [1] has as its system K-562 leukemia. The following applies: 10 µM unless noted.
Experiment [2] has as its system MALME-3M melanoma. Particulars: 10 µM unless noted.
Experiment [3] deals with MDA-MB-231 breast. Particulars: 10 µM unless noted.
Experiment [4] relates to RXF 393 renal. The following applies: 10 µM unless noted.
The test system of experiment [5] is SF-268 CNS. The following applies: 10 µM unless noted.
Experiment [6] deals with SF-295 CNS. Particulars: 10 µM unless noted.
Experiment [7] relates to SF-539 CNS. Particulars: 10 µM unless noted.
Experiment [8] relates to UACC-257 melanoma. The following applies: 10 µM unless noted.
Experiment [9] relates to M14 melanoma. Particulars: 10 µM unless noted.
The subject of experiment [10] is HCT-15 colon. The following applies: 10 µM unless noted.
For experiment [11], the system named is HT29 colon. The following applies: 10 µM unless noted.
For experiment [12], the system named is SNB-75 CNS. Particulars: 10 µM unless noted.
For experiment [13], the system named is SNB-19 CNS. The following applies: 10 µM unless noted.
The test system of experiment [14] is U251 CNS. The following applies: 10 µM unless noted.
Experiment [15] concerns PC-3 prostate. Particulars: 10 µM unless noted.
In experiment [16] the test system is SK-MEL-5 melanoma. Particulars: 10 µM unless noted.
The test system of experiment [17] is UACC-62 melanoma. Particulars: 10 µM unless noted.
Experiment [18] concerns LOX IMVI melanoma. The following applies: 10 µM unless noted.
Experiment [19] relates to SK-MEL-28 melanoma. Particulars: 10 µM.
The subject of experiment [20] is SK-MEL-2 melanoma. Particulars: 10 µM unless noted.

About 83,000 compounds went through this panel and 20% of them were active in at least one assay; those are over-represented in the sample as a whole.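 A percent growth of 40 corresponds to 60% growth inhibition; 0 means no net growth; -100 means all cells died. Active threshold: below 10.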 Values without a mark were called inactive. Activity calls are given as the source filed them.

As to `Fc1cccc(COc2ccc(Nc3ncnc4onc(-c5ccccc5)c34)cc2)c1`, the growth in experiment [1] is 12.1%; in [2], 41%; in [3] it was 13.8%; in [4], -26.6% (active); in [5] it was 29.2%; in [6], 2.77% (active). In addition, the growth in experiment [7] is -42.4% (active); in experiment [8], 54.8%; in [9], -23% (active); in experiment [10], 20.2%; in experiment [11], 3.86% (active); in experiment [12], -34.9% (active). Besides, the growth was 21% in experiment [13]; 22.5% in experiment [14]; 18.4% in experiment [15]; 19.2% in [16]; 23.5% in experiment [17]; 23.1% in [18]. Further, the growth is 55.2% in [19] and 35.9% in experiment [20].

With `COc1ccc(/C=C/C(=O)c2c(C)nc3ccccc3c2/C=C/c2ccccc2)c(OC)c1`, the growth was 69.6% in [1]; 106% in experiment [2]; 68.9% in experiment [3]; 89.6% in [4]; 80.7% in [5]; 90.9% in experiment [6]. The growth is 100% in experiment [7]; 104% in experiment [8]; 97.3% in experiment [9]; 72.2% in [10]; 62.9% in experiment [11]; 81.5% in experiment [12]. Moreover, the growth in [13] is 92.9%; in [14], 90%; in experiment [15], 75.9%; in experiment [16], 85.7%; in [17] it was 62.1%; in experiment [18] it was 83.8%. For the same compound, the growth in [19] was 108%; in experiment [20], 95.9%.

As for `O=c1oc2ccc(Br)cc2c(=O)n1-c1ccc(Br)cc1F`, the growth was 8.3% (active) in experiment [1]; -28.4% (active) in experiment [2]; -27.2% (active) in [3]; -11.5% (active) in [4]; 12% in experiment [5]; -73.6% (active) in [6]. The growth is -3.2% (active) in experiment [7]; -15.1% (active) in experiment [8]; -12.4% (active) in [9]; 2.53% (active) in [10]; 34.8% in experiment [11]; -42.4% (active) in experiment [12]. The growth was 16.9% in experiment [13]; -5.99% (active) in experiment [14]; -4.81% (active) in [15]; -84.8% (active) in experiment [16]; -40.7% (active) in experiment [17]; 2.66% (active) in experiment [18]. For the same compound, the results for the growth in experiment [19] and in [20] were -22.6% (active) and -18% (active), respectively.

With `O=c1oc2ccc(Cl)cc2c(=O)n1-c1ccc(Cl)cc1F`, the growth in [1] is 4.6% (active); in experiment [2], -29.9% (active); in experiment [3] it was -17% (active); in experiment [4], 4.5% (active); in experiment [5], 7.63% (active); in experiment [6], -64.2% (active). Further, the growth is 1.24% (active) in experiment [7]; -15.1% (active) in experiment [8]; 0.632% (active) in [9]; 1.3% (active) in experiment [10]; 7.06% (active) in experiment [11]; -25.3% (active) in experiment [12]. In addition, the growth in experiment [13] is 18.4%; in experiment [14] it was -4.3% (active); in experiment [15], 2.03% (active); in experiment [16] it was -87% (active); in experiment [17], -10.7% (active); in experiment [18] it was 3.62% (active). Moreover, the growth in experiment [19] was 0.566% (active); in [20], -31% (active).

For `COc1ccc(Cn2c(Br)c3c(c2-c2cc(OC)c(OC)c(OC)c2)CCc2sc(NC(=O)c4ccc(OC)cc4)nc2-3)cc1`, the growth in experiment [1] was 84.6%; in [2] it was 86.1%; in experiment [3], 87.1%; in experiment [4], 91.9%; in experiment [5], 78.6%; in [6], 67.8%. The growth is 100% in [7]; 116% in experiment [8]; 97.4% in experiment [9]; 98.3% in experiment [10]; 101% in [11]; 82.4% in experiment [12]. For the same compound, the growth in [13] is 98.5%; in experiment [14] it was 98.6%; in [15], 84.2%; in experiment [16], 86.7%; in [17], 94.9%; in experiment [18], 92.5%. The figures for the growth in experiment [19] and in [20] were 105% and 96.7%, respectively.

For the compound `COC(=O)/C(CCC=C(C)C)=C1\[C@@H](OC(C)=O)C[C@@]2(C)[C@H]1C[C@@H](O)[C@H]1[C@@]3(C)CC[C@H](NCCCNCCCCNCCCN)[C@@H](C)[C@@H]3CC[C@@]12C`, the growth in experiment [1] was 33.4%; in experiment [2], 47.2%; in [3], 56%; in [4], 75.8%; in [5] it was 81.3%; in experiment [6], 41.9%. Besides, the growth is 66% in experiment [7]; 91.9% in experiment [8]; 40% in experiment [9]; 76.8% in [10]; 31.1% in experiment [11]; 93.4% in experiment [12]. For the same compound, the growth in experiment [13] is 61.8%; in experiment [14], 71.5%; in experiment [15], 77.3%; in [16] it was 12.6%; in experiment [17] it was 31.9%; in experiment [18] it was 52.9%. Also, the results for the growth in experiment [19] and in experiment [20] were 19.9% and 98.1%, respectively.

Consider `CCOc1cccc(/C=N/NC(=O)C(=O)Nc2cccc(C(F)(F)F)c2)c1O`, for which the growth in [1] is 21.7%; in experiment [2] it was 56.7%; in [3], 31.7%; in [4], 37.6%; in experiment [5] it was 35.4%; in experiment [6], 10%. In addition, the growth in experiment [7] was 11.7%; in experiment [8], 5.14% (active); in [9], 13.2%; in [10], 22.3%; in [11], 41.3%; in experiment [12], 68.1%. The growth in [13] was 41.3%; in experiment [14] it was 22.9%; in experiment [15] it was 44.5%; in [16], -25.5% (active); in experiment [17] it was 2.68% (active); in [18], 6.47% (active). In addition, the growth in [19] is 44.6%; in experiment [20], 36.9%.
